From PubChem BioAssay

Experiment: DUSP6 inhibitors restoring Erk phosphorylation by chemical complementation, primary imaging in DUSP6-transfected HeLa (AID 609)
Settings: HeLa MKP-3 transfected, phospho-Erk imaging KS statistic; measured here: nuclear c-Myc green intensity z-score; at 10 µM; cells stimulated with TPA for 15 min

Row | Compound | z-score
1 | COC(=O)C(NC(C)=O)(Nc1ccccn1)C(F)(F)F (centres undefined) | -0.933
2 | CCOC(=O)c1ccc2nc(NC(NC(C)=O)(C(=O)OC)C(F)(F)F)sc2c1 (centres undefined) | -0.549
3 | Cc1nc2sc(C#N)c(N)c2c2c1CCCC2 | 2.17
4 | COCc1cc(=O)[nH]c(Nc2nc3ccccc3o2)n1 | -1.45
5 | Cc1c(O)c(CN2CCCCC2)cc2c3c(c(=O)oc12)CCC3 | -1.04
6 | O=C(C1CC1(c1ccccc1)c1ccccc1)N1CCOCC1 (centres undefined) | -1.65
7 | Cn1c(=O)[nH]c(=O)c2c1nc(N(CCO)Cc1ccccc1)n2Cc1ccccc1Cl | -1.16
8 | CC1(C)CNC(=O)c2sc(N3CCOCC3)nc2C1 | 0.266
9 | CCOC(=O)CNC(=O)Nc1ccccc1C(=O)OC | 0.241
10 | CC(=O)C1=C(O)C(=O)N(c2ccc(C(=O)O)cc2)C1c1ccccc1 (centres undefined) | -0.568
11 | Cn1c(=O)n(Cc2ccccc2)c(=O)c2c1nc(NCC1CCCO1)n2Cc1ccccc1 (centres undefined) | 0.807
12 | c1ccc(CN2CCN(c3ncnc4c3[nH]c3ccccc34)CC2)cc1 | -1.18
13 | Cc1nnc2n(-c3ccccc3)c(=O)c3c4c(sc3n12)CCCC4 | -0.18
14 | COc1ccc2c(c1)n([O-])c1c([n+]2=O)CCC1 | 2.02
15 | Cc1cc2c(c(=O)o1)C(Cc1ccccc1)C(C#N)=C(N)O2 (centres undefined) | 0.225
16 | c1ccc2c(c1)[nH]c1c(N3CCC4(CC3)OCCO4)ncnc12 | 0.207
17 | CCOC(=O)c1ccc(N=Cc2nc(-c3ccccc3)oc2OC(C)=O)cc1 | 0.0892
18 | CCN1CCc2c(C#N)c(N3CCCCC3)nc(NCc3ccccc3)c2C1 | -1.37
19 | Cc1cc(C)n(C(=O)CNC(=O)C2COc3ccccc3O2)n1 (centres undefined) | -1.59
20 | CCCCOc1ccccc1C(=O)NCCCC(=O)O | 1.18

Row | Compound | z-score
21 | OCCNc1ncnc2c1c(-c1ccccc1)c(-c1ccccc1)n2Cc1ccco1 | -1.32
22 | COc1ccc(CCn2c(=N)c(C#N)cc3c(=O)n4ccccc4nc32)cc1 | -0.331
23 | Cc1nc2ccccc2cc1O | -0.624
24 | COC(=O)CNC(=O)c1c(C)cc(=O)oc1C | -0.128
25 | Cc1c(NC(=O)c2ccc(=O)oc2)c(=O)n(-c2ccccc2)n1C | 0.226
26 | Cc1ccc(C(=O)/C=C/Nc2cccc(O)c2)cc1 | -0.594
27 | CCn1nc(NC(=O)c2cccnc2)c2cc3ccccc3nc21 | 1.36
28 | Cc1ccc(/C=N/n2nnnc2N)o1 | -0.504
29 | Cc1ccc2[nH]c3c(N4CCOCC4)ncnc3c2c1 | 0.984
30 | O=C(Nc1ccccn1)NC(C(F)(F)F)C(F)(F)F | 0.584
31 | CC(=O)c1c(OCC(=O)O)ccc2c(C)cc(=O)oc12 | 0.597
32 | O=C(NC1CCS(=O)(=O)C1)c1c(NC(=O)C2COc3ccccc3O2)sc2c1CCCC2 (centres undefined) | -1.93
33 | Cc1cc(O)c(C(C)C)cc1N=C1CSC(=O)N1 | -0.53
34 | O=C1C2ON(c3ccccc3)C(c3cccnc3)C2C(=O)N1c1ccccc1 (centres undefined) | 0.609
35 | COc1ccccc1N=Cc1nc(-c2ccccc2)oc1OC(C)=O | -1.18
36 | Fc1ccc(-c2cnc[nH]2)cc1 | 0.681
37 | Nn1c(SCC(=O)Nc2ccc3c(c2)OCCO3)nnc1C(F)(F)F | -0.513
38 | CN(C)/C=C1\N=C(c2ccc(Cl)cc2Cl)OC1=O | 2.52
39 | CCOc1ccccc1N1CCN(c2nc3ccccc3nc2C(C#N)C(=O)OC)CC1 (centres undefined) | 0.234
